From ChEMBL document CHEMBL4808148, “HDAC6 screening dataset using tau-based substrate in an enzymatic assay yields selective inhibitors and activators” (2021)
The whole screen tested about 5,600 compounds, of which about 390 (7%) showed an effect of 50% or more. This excerpt belongs to a sample that is enriched for strong results.

molecular target: T1, Protein deacetylase HDAC6 (Homo sapiens) (UniProt Q9UBN7); conditions: at 10 µM
T1 sequence (whole entry): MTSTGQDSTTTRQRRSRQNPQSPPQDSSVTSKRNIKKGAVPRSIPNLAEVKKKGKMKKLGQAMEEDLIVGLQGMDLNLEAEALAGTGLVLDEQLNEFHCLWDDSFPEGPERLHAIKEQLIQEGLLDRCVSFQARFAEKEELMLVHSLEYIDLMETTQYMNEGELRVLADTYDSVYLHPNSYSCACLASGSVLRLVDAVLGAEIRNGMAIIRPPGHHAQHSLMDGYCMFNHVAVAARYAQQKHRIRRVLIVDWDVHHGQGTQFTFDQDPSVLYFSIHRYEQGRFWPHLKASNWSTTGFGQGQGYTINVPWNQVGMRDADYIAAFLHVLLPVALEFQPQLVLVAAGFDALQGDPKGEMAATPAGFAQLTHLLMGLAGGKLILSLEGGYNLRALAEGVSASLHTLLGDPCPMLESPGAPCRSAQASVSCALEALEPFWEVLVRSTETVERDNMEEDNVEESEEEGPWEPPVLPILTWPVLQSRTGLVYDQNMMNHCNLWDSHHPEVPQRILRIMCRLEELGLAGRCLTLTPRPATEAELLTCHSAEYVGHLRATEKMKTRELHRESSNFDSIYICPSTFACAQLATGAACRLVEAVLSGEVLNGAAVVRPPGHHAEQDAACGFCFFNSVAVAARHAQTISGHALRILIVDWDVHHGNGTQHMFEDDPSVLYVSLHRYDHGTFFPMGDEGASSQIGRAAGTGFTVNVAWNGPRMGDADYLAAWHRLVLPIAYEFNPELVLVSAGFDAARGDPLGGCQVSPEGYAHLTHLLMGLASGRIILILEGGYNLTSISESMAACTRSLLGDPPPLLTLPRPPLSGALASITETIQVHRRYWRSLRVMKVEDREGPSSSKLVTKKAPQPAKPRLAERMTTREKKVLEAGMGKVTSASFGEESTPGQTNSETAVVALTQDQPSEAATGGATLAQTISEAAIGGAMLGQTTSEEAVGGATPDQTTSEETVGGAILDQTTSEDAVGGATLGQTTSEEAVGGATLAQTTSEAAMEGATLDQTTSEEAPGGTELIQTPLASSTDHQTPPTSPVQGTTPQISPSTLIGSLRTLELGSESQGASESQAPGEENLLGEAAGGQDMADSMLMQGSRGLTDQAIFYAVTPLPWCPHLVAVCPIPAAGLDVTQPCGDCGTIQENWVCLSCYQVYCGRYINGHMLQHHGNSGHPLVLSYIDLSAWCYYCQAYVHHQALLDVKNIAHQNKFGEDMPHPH

| Structure (SMILES) | inhibition [%] |
| --- | --- |
| NS(=O)(=O)c1nn2cc(-c3ccccc3)nc2s1 | 96.2 |
| COc1cccc(OCCCN)c1-c1cc(Nc2cnc(C#N)cn2)n[nH]1 | -3.28 |
| COc1ccc(COc2ccc(CC#N)cc2)cc1 | 28.5 |
| Cn1nnc(-c2ccc(-c3ccc(N4C[C@H](CO)OC4=O)cc3F)cn2)n1 | 67.9 |
| NC(C(=O)O)c1ccc(C(=O)O)c(C(=O)O)c1 (racemic) | 1.97 |
| O=C(N/N=C/c1ccc(O)c(O)c1)c1cc2ccccc2cc1O | 59.7 |
| CC[N+](CC)(CC)CCOc1ccc(/C=C/c2ccccc2)cc1 | -4.16 |
| Nc1nc(Nc2ccccc2)nc2c1ncn2[C@@H]1O[C@H](CO)[C@@H](O)[C@H]1O | -2.75 |
| C[C@@H]1CN(CC(=O)Nc2ccc3c(c2)Cc2cccc(-c4cc(=O)cc(N5CCOCC5)o4)c2S3)C[C@H](C)O1 | 61 |
| O=C(Nc1cccc(Br)c1)c1cccc(S(=O)(=O)N2CCCCCC2)c1 | 12.5 |
| O=C(Nc1ccccc1-c1cn2c(CN3CCNCC3)csc2n1)c1cnc2ccccc2n1 | 55.6 |
| Cc1n[nH]c(C)c1Cc1sc2c(c1C(=O)N1C[C@H](O)CO1)c(=O)n(C)c(=O)n2CC(C)C | 39.2 |
| CNNCc1ccc(C(=O)NC(C)C)cc1 | 4.33 |
| CC(C)c1ccc2c(c1)CC[C@H]1[C@](C)(CN)CCC[C@]21C | 10.1 |
| COc1cc(N)cn[n+]1-c1ccccc1 | 15.3 |
| CCCCCN1CCC(C(N)=O)CC1 | 3.67 |
| O=C1c2cccc(O)c2C(=O)c2c(O)cccc21 | 55.5 |
| CC(CNS(=O)(=O)C(C)C)c1ccc(-c2ccc(C#N)cc2)cc1 (configuration not stated) | 23.9 |
| O=C(CN1CCN(Cc2ccc3c(c2)OCO3)CC1)N1c2ccccc2Sc2ccccc21 | 8.76 |
| Cc1cccc(CCN2CCC(C(=O)c3ccc(NS(C)(=O)=O)cc3)CC2)n1 | 25.6 |
| O=C(Nc1cccnc1)c1cc(-c2ccnc(F)c2)ccc1OCc1ccccc1 | 9.93 |
| O=C1c2ccccc2C(=O)C1c1ccc(Br)cc1 | 95.5 |
| O=c1c(-c2ccccc2)c1-c1ccccc1 | 68.4 |
| O=C1[C@H]2CCCC[C@H]2C(=O)N1CCCCN1CCN(c2nsc3ccccc23)CC1 | 9.58 |

| Structure (SMILES) | inhibition [%] |
| --- | --- |
| OC[C@H]1O[C@@H](Oc2cc3c(O)cc(O)cc3[o+]c2-c2ccc(O)c(O)c2)[C@H](O)[C@@H](O)[C@@H]1O | 27.8 |
| COc1cc(C(=O)O)ccc1NC(=O)[C@@H]1N[C@@H](CC(C)(C)C)[C@](C#N)(c2ccc(Cl)cc2F)[C@H]1c1cccc(Cl)c1F | 11.2 |
| Cc1cc(O)c2c(c1)C(=O)c1cccc(O)c1C2=O | 82.4 |
| NC(=O)c1ccc2[nH]ccc2c1 | 11.2 |
| COc1ccc(-c2oc3cc(OC)ccc3c2C(=O)c2ccc(C#N)cc2)cc1 | 1.66 |
| O=C(Oc1ccccc1C(=O)O)c1ccccc1O | 43.2 |
| COc1cc(NS(C)(=O)=O)ccc1Nc1c2ccccc2nc2ccccc12 | 76.6 |
| CCC(=O)NC1Cc2ccccc2C(c2ccccc2)C1 (configuration not stated) | 0.79 |
| CC(C)(C)c1ccc(CN(Cc2cccc(OCC(=O)O)c2)S(=O)(=O)c2cccnc2)cc1 | 3.1 |
| Cc1ccc2c(c1CCC(=O)O)CC[C@@H](NS(=O)(=O)c1ccc(Cl)cc1)C2 | -3.38 |
| Cc1c(F)cccc1NC(=O)Nc1ccc(Cl)c(S(=O)(=O)[C@H]2CCCNC2)c1O | 36.1 |
| NC(N)=O | 5.48 |
| N[C@H](CSC(c1ccccc1)(c1ccccc1)c1ccccc1)C(=O)O | -3.09 |
| O=C(O)c1nc(=O)[nH]c(=O)[nH]1 | -2.71 |
| Cc1cc(SCc2sc(-c3ccc(C(F)(F)F)cc3)nc2C)ccc1OCC(=O)O | 46.6 |
| CCOc1ccc(-c2nc(-c3cccc4c3CCC4NCCO)no2)cc1OCC (configuration not stated) | 26.2 |
| O=C(O)c1ccc(CN2CCC(CN[C@@H]3C[C@H]3c3ccccc3)CC2)cc1 | 59.3 |
| O=c1ncn2nc(Sc3ccc(F)cc3F)ccc2c1-c1c(Cl)cccc1Cl | 36.3 |
| COc1ccc(CNC(=O)c2sc3nc(C)cc(C)c3c2N)cc1 | 2.68 |
| Cc1noc2c1-c1ccccc1C(c1ccc(Cl)cc1)=N[C@H]2CC(N)=O | 43.6 |
| O=C(/C=C/c1ccc(O)c(O)c1)c1ccc(O)cc1O | 97.5 |
| COc1cc([C@H]2Oc3cc([C@H]4Oc5cc(O)cc(O)c5C(=O)[C@@H]4O)ccc3O[C@@H]2CO)ccc1O | 15.7 |
| NC(C(=O)O)c1cc(O)cc(O)c1 (configuration not stated) | 9.39 |
| CCCCC/C=C\C=C/CCCCCCCCC(=O)O | 13.9 |

| Structure (SMILES) | inhibition [%] |
| --- | --- |
| C[C@@](Cc1ccc(O)c(O)c1)(NN)C(=O)O | -8.77 |
| CCCCOC(=O)c1ccc(N)cc1 | 44.5 |
| O=c1[nH]c2ccccc2n1C1CCN(CCOc2ccccc2)CC1 | 20.9 |
| CC1=C(/C=C/C(C)=C/C=C/C(C)CC=O)C(C)(C)CCC1 (configuration not stated) | 0.68 |
| Cc1cc(C)c(N(Cc2ccccc2)S(=O)(=O)c2ccc(OCCNC(=O)c3cc4ccccc4o3)cc2)c(C(=O)NO)c1 | 71.8 |
| COc1cccc(NC(=O)/C=C/c2ccc(Cl)cc2)c1 | 99.9 |
| Oc1nc(O)c2cn[nH]c2n1 | 9.68 |
| CN(C)Cc1ccc(S(=O)(=O)n2ccc(/C=C/C(=O)NO)c2)cc1 | 101 |
| CC/C(=C(\c1ccc(O)cc1)c1ccc(OCCNC)cc1)c1ccccc1 | -4.99 |
| CC1=NN(c2ccccc2)C(=O)C1 | -9.97 |
| CC(=O)Oc1ccccc1C(=O)O | 2.2 |
| CCCCOC(=O)c1ccc(O)cc1 | 86.8 |
| O=C(O)C[C@H]1CC[C@H](c2ccc(NC(=O)c3nnc(Nc4ccc(F)c(F)c4)o3)cc2)CC1 | 35.2 |
| OCCN1CCN(CC/C=C2/c3ccccc3Sc3ccc(Cl)cc32)CC1 | 89.6 |
| O=C(/C=C/c1cccnc1)NCCCCC1CCN(C(=O)c2ccccc2)CC1 | -0.26 |
| O[C@@H]1[C@H](O)[C@@H](CCl)O[C@H]1n1cnc2c(NC3CC4CCC3C4)ncnc21 (mixture of isomers) | 17.3 |
| CN(N=O)C(=O)N[C@@H](C=O)[C@@H](O)[C@H](O)[C@H](O)CO | -1.89 |
| COc1cc(C)c2c(Oc3cccc(C(F)(F)F)c3)c(OC)cc(NC(C)CCCN)c2n1 (configuration not stated) | 19.9 |
| O=C(O)/C=C/c1ccc(-c2ccc(O)c(C34CC5CC(CC(C5)C3)C4)c2)cc1 | 30.5 |
| CCCn1c(=O)c2[nH]cnc2n(-c2ccc(Cl)cc2)c1=O | 20.4 |
| O=C1c2c(O)cc(O)cc2O[C@H](c2cc(O)c(O)c(O)c2)[C@H]1O | -0.55 |
| NS(=O)(=O)c1ccc(S(=O)(=O)Nc2cccc3c(Cl)c[nH]c23)cc1 | -6.04 |
| COC(=O)Nc1ccc(-c2nc(N3CCOCC3)c3cnn(C4CCN(C(=O)OC)CC4)c3n2)cc1 | 21.1 |
| CN(C)CCC(O)(c1ccccc1)c1ccccc1Cl (configuration not stated) | 36.5 |
